Data reported in PubChem BioAssay (NCATS).
“And” between values parts separate entries of the source, which are not always exact repeats. Identical values can stand only once. A number with no mark means an inactive call. Inconclusive results are not listed. A call without a number means that no potency is given here. The source made the active and inactive calls. Unless noted, calls come from the whole dose curve; as a rule, active = well fitted curve in the direction sought with a large enough effect; inconclusive = small, poorly fitted or top-dose-only effect, or another doubt; inactive = no such curve, though single readings can be large; an effect the other way counts as inactive or inconclusive.

Columns and labels:
[1] = molecular target: Mitogen-activated protein kinase 10 (Mus musculus) (UniProt Q61831); assay: JNK3 AlphaScreen Assay (AID 530; active = well fitted curve in either direction with a large enough effect, not every such curve was filed as active;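 note: kinase came from lysate of stimulated human HepG2 cells; signal reports phosphorylation of biotinylated GST-cJun 1-79 at Ser73 with 10 µM ATP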)
How it was run: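 qHTS format: compounds tested as titrations against IL-1beta/TNF-alpha-activated HepG2 lysate JNK3 with biotin-GST-cJun substrate and 10 uM ATP at room temperature. Loss of anti-phospho-cJun AlphaScreen signal indicates inhibition.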

[2] = Cell Viability - Mesenchymal (AID 546);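 note: cells exposed to compound for 40 hours before reading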
How it was run: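 Human kidney mesenchymal cells from normal renal glomeruli, 1000 cells/well, rested 5 hr at 37 °C, then treated 40 hr at 37 °C in complete medium. Cellular ATP read by CellTiter-Glo luminescence; AC50 from Hill-equation fits.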

[3] = Cellular Toxicity (caspase-3) HepG2 (AID 654);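 note: cells exposed to compound for 16 hours before reading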
How it was run: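 qHTS, HepG2, 1500 cells/well, complete medium; cpd 16 h 37 °C; Caspase-Glo 3/7, 20 min RT; lum. Norm: DMSO vs 100 uM tamoxifen; AC50 Hill fit.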

[4] = Cellular Toxicity (caspase-3) SHSY5Y (AID 657)
How it was run: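 qHTS, SH-SY5Y, 1500 cells/well, 5 h pre-incubation 37 °C; compound 16 h 37 °C; Caspase-Glo 3/7 1 h RT; luminescence. Norm.: DMSO = 0, 10 uM staurosporine = 100%. Hill fit → AC50.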

[5] = Cellular Toxicity (caspase-3) SK-N-SH (AID 661)
How it was run: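 Caspase 3/7 activation is measured as a luminescence increase from aminoluciferin released by substrate cleavage in SK-N-SH cells after 16 hr compound treatment; values are AC50 from concentration-response curves.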

[6] = Cellular Toxicity (caspase-3) Hek293 (AID 664); details: HEK293 caspase-3 activation, DMSO = 0%, 100 µM tamoxifen = 100%; at 92.2 µM (top of the series);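 note: cells exposed to compound for 16 h at 37 °C before readout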
How it was run: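 Activation of caspase-3/7 is measured as increased luminescence from cleaved peptide-aminoluciferin substrate in HEK293 cells treated 16 hours at 37 °C. AC50 values come from Hill-equation fits of concentration-response data.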

[7] = MultiTox-Fluor Cytotoxicity Assay - LYMP1-001 - Dead Cells (AID 946)
How it was run: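 LYMP1-001 lymphoblastoid cells (2500/well) treated 16 h at 37 C. Dead-cell protease cleavage of bis-AAF-R110 read at Ex/Em 485/520. Normalized to DMSO and 15 uM tetraoctylammonium bromide; AC50 from Hill fits.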

[8] = Cell Viability - LYMP2-009 (AID 968); note: nearly all actives have a fitted effect of over 55% in size
[9] = Cell Viability - LYMP2-019 (AID 973); note: nearly all actives have a fitted effect of over 55% in size; note: potency is the fitted concentration of half-maximal effect
How it was run: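 Cells plated at 2500/well and allowed 5 hr at 37 C before compound addition. After 24 hr incubation, CellTiter-Glo reagent was added, plates sat 30 min at room temperature, and luminescence was recorded.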

[10] = Cell Viability - LYMP2-023 (AID 975);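 note: cellular ATP measured by luciferase luminescence as viability proxy; nearly all actives have a fitted effect of over 55% in size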
How it was run: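 Concentration-dependent drop in intracellular ATP measures acute cytotoxicity in a human lymphoblastoid line treated for 24 hours in complete culture medium. AC50 values are taken from Hill-equation fits of qHTS data.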

[11] = Cell Viability - LYMP2-002 (AID 977);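 note: compound exposure lasted 24 h at 37 °C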
How it was run: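 Human lymphoblastoid LYMP2-002 cells, 2500 per well, exposed to compounds for 24 h at 37 C in complete medium; viability read as intracellular ATP by CellTiter-Glo luminescence, AC50 from Hill fits.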

[12] = Cell Viability - LYMP2-008 (AID 980); note: nearly all actives have a fitted effect of over 60% in size; note: potency is the fitted concentration of half-maximal effect
How it was run: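 Acute cytotoxicity is scored as concentration-dependent loss of cellular ATP in a human lymphoblastoid line after 24 hr treatment at 37 C. ATP is quantified by luciferase luminescence.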

[13] = Cell Viability - LYMP2-024 (AID 988); note: nearly all actives have a fitted effect of over 60% in size; note: potency is the fitted concentration of half-maximal effect
How it was run: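 Acute toxicity is measured as concentration-dependent loss of intracellular ATP in a human lymphoblastoid line treated 24 hours at 37 C. Luciferase luminescence quantifies ATP; AC50 values come from standard Hill-equation modelling.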

[14] = molecular target: Tumor necrosis factor (Homo sapiens) (UniProt P01375); assay: qHTS assay to identify small molecules that stimulate Tumor Necrosis Factor-alpha (TNF-alpha) secretion (AID 651757; active = well fitted curve in the direction sought with a large enough effect in the signal ratio; the % refers to the signal ratio)
Sequence of Tumor necrosis factor (Homo sapiens) (P01375 whole entry, looked up): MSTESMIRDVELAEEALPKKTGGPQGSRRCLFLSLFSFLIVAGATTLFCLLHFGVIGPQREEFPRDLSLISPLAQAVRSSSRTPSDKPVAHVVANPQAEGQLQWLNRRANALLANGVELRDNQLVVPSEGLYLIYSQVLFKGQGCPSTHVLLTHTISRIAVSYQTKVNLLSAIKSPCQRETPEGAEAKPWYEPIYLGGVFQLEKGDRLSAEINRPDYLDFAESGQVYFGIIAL
How it was run: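 Secreted TNF-alpha from compound-treated THP-1 cells (17 hrs, 37 C) was quantified with a homogeneous time-resolved fluorescence antibody assay.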

[15] = qHTS assay for small molecule agonists of the antioxidant response element (ARE) signaling pathway measured by Nrf2-dependant transcriptional activity (AID 720636; active = well fitted curve in the direction sought with a large enough effect in the repeat runs; an effect the other way counts as inactive or inconclusive;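 note: HepG2 cells with an ARE-driven luciferase reporter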)
How it was run: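 We exposed ARE-luc HepG2 cells, seeded in assay medium with 1% dialyzed FBS and allowed 6 hr to adhere, to test compounds overnight (16 hr, 37 C) before measuring luciferase with ONE-Glo.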

[16] = qHTS assay for cell viability of the p53RE-bla HCT-116 cell line (AID 743292); note: nearly all actives have a fitted effect of over 55% in size
How it was run: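 In this qHTS counter-screen, metabolically competent p53RE-bla HCT-116 cells were counted via their ATP content. Compounds were applied for 16 h at 37 C and luciferase-coupled luminescence was measured.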

[17] = Cellular Toxicity (caspase-3) Jurkat (AID 655); details: Jurkat caspase-3 activation, luminescence; caspase-3 activation: at 92.2 µM (top of the series), DMSO = 0%, tamoxifen = 100%;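 note: cells exposed to compound for 16 h at 37 °C before reading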
How it was run: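 5000 Jurkat cells/well; compound 16 hr, 37 °C; Caspase-Glo 3/7 added, 20 min RT; luminescence read. Norm: DMSO = 0%, tamoxifen 100 uM = 100%. AC50, Hill model.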

[18] = Cellular Toxicity (caspase-3) NIH 3T3 (AID 666);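 note: caspase signal read after 16 h compound exposure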
How it was run: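 Concentration-response qHTS in NIH 3T3 mouse fibroblasts scores caspase-3/7 activation as rising luminescence after 16 hr compound exposure. Signals are scaled between DMSO-only and 100 uM tamoxifen.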

[19] = qHTS assay for small molecule activators of the p53 signaling pathway (AID 651743; active = well fitted activation curve with a large enough effect in the signal ratio, not every such curve was filed as active; the % refers to the signal ratio); details: HCT-116 p53RE-bla, beta-lactamase FRET ratio, 16 h; activation: stronger effect = higher value
How it was run: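 HCT-116 p53RE-bla, 4,000 cells/well; 5 h settle; cpd/DMSO 16 h, 37 C; LiveBLAzer B/G 2 h RT; fluorescence intensity.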

[20] = qHTS assay for small molecule antagonists of the retinoid-related orphan receptor gamma (ROR-gamma) signaling pathway - cell viability counter screen (AID 720652; active = well fitted curve in the direction sought with a large enough effect in the repeat runs; an effect the other way counts as inactive or inconclusive;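 note: CHO reporter cells with doxycycline-induced ROR-gamma expression; compound exposure lasted 16 hr before ATP read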)
How it was run: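 Cytotoxicity is quantified via intracellular ATP (CellTiter-Glo luminescence) in doxycycline-induced CHO ROR response element-luciferase reporter cells treated with compound for 16 hr at 37 C, 5% CO2.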

| SMILES | Potency [1] | Potency [2] | outcome [3] | outcome [4] | Potency [5] | caspase-3 activation [6] | outcome [7] | Potency [8] | Potency [9] | Potency [10] | Potency [11] | Potency [12] | Potency [13] | outcome [14] | Potency [15] | Potency [16] | caspase-3 activation [17] | Potency [18] | activation [19] | Potency [20] |
| --- | --- | --- | --- | --- | --- | --- | --- | --- | --- | --- | --- | --- | --- | --- | --- | --- | --- | --- | --- | --- |
| N#CCBr | inactive | inactive | inactive | inactive | inactive | 1.09% | inactive | inactive | inactive | inactive | inactive | inactive | inactive | inactive | inactive | inactive | – | – | – | – |
| COc1ccc(C=O)cc1 | inactive | inactive | inactive | inactive | inactive | 1.65% | inactive | inactive | inactive | inactive | – | inactive | inactive | inactive | inactive | inactive | -0.692% | inactive | -1.3% | inactive |
| CCOC(=O)CC(SP(=O)(OC)OC)C(=O)OCC (centres undefined) | inactive | inactive | – | inactive | inactive | 1.27% | inactive | inactive | inactive | inactive | inactive | inactive | inactive | inactive | – | inactive | 1.26% | inactive | -0.7% and -2.82% | inactive |
| O=[N+]([O-])c1cc(Cl)c(Cl)cc1Cl | inactive | – | inactive | inactive | inactive | -4.07% | inactive | – | inactive | inactive | inactive | inactive | inactive | – | – | inactive | 2.39% | inactive | – | inactive |
| OC[P+](CO)(CO)CO | inactive | inactive | inactive | inactive | inactive | 0.818% | inactive | – | 15.8 µM (active) | – | – | 39.8 µM (active) | 7.94 µM (active) | inactive | – | – | 16.2% | inactive | 4.85% and 1.14% | inactive |
| O=C(O)c1cccc(Cl)c1 | – | inactive | inactive | inactive | – | -0.358% | inactive | inactive | inactive | inactive | inactive | inactive | inactive | – | – | inactive | -2.79% | inactive | – | – |
| CCCCCC[N+](=O)[O-] | inactive | inactive | inactive | inactive | inactive | – | – | – | inactive | inactive | inactive | – | – | inactive | inactive | inactive | 0.0633% | inactive | -5.04% | inactive |
| ClC(Cl)Br | – | inactive | – | inactive | inactive | -0.335% | inactive | inactive | inactive | inactive | inactive | inactive | inactive | inactive | inactive | inactive | 0.703% | inactive | – | inactive |
| Oc1ccc(Cl)c(Cl)c1Cl | inactive | inactive | inactive | inactive | inactive | 1.72% | inactive | inactive | – | – | inactive | inactive | inactive | inactive | inactive | – | 0.688% | inactive | -0.769% | inactive |
| Nc1ccc(-c2ccc(N)cc2)cc1 | inactive | inactive | inactive | inactive | inactive | 0.43% | inactive | inactive | inactive | – | inactive | inactive | inactive | – | inactive | inactive | 0.684% | inactive | -1.06% | inactive |
| O=C(Cl)c1ccccc1F | – | inactive | inactive | inactive | inactive | 1.06% | inactive | inactive | – | inactive | inactive | inactive | inactive | inactive | inactive | inactive | 2.05% | – | -0.282% | inactive |
| N#C/C(N)=C(/N)C#N | – | inactive | – | inactive | inactive | -2.4% | inactive | inactive | inactive | inactive | inactive | inactive | inactive | inactive | inactive | inactive | 1.12% | inactive | 1.55% | inactive |
| Cc1cnc[nH]1 | inactive | inactive | – | inactive | inactive | -0.172% | – | – | inactive | – | inactive | inactive | inactive | inactive | inactive | inactive | 1.79% | inactive | -6.55% | – |
